This passage reports outcome and AC50 results from PubChem BioAssay (EPA / NIEHS).

Inconclusive results are not listed. Activity calls are given as the source filed them. How the source made its calls, unless noted: active means hit-call score of the fitted dose curve at least 0.9, where 1 is the maximum; inactive means score below 0.9.

The target of experiment [1] is Nucleoli Translocation, AR (gene 367) (UniProt P10275). Description: UPITT_HCI_U2OS_AR_TIF2_Nucleoli_Agonist: University of Pittsburgh U2OS Androgen Receptor-Transcriptional Intermediary Factor 2 (AR-TIF2) Agonism High Content Imaging Assay for Nucleoli Translocation (AID 2283998; active means hit-call score of the fitted dose curve at least 0.9, where 1 is the maximum). A digest of the protocol: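 Red-tagged human androgen receptor co-expressed with GFP-tagged TIF2 serves as the binding reporter. Primary testing used 20 uM final (0.2% DMSO); follow-up dose response covered 0.195 to 50 uM final (0.5% DMSO).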

Experiment [2] addresses Ratio of Nucleoli Translocation and Cytoplasm, AR (gene 367) (UniProt P10275). Description: UPITT_HCI_U2OS_AR_TIF2_Nucleoli_Cytoplasm_Ratio_Antagonist: University of Pittsburgh U2OS Androgen Receptor-Transcriptional Intermediary Factor 2 (AR-TIF2) Antagonism High Content Imaging Assay for Ratio of Nucleoli Translocation and Cytoplasm (AID 2283999; active means hit-call score of the fitted dose curve at least 0.9, where 1 is the maximum;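 further: antagonists lower the DHT-driven ratio of nucleolar to cytoplasmic red signal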). A digest of the protocol:
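High-content imaging of red fluorescence ratio, nucleoli versus cytoplasm, in U2OS expressing AR-RFP and TIF2-GFP, fitted relative to DHT. Compounds tested once at 20 uM final, then 0.195 to 50 uM final in serial dilution.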

Experiment [3] shares this target. Description: UPITT_HCI_U2OS_AR_TIF2_Nucleoli_Cytoplasm_Ratio_Agonist: University of Pittsburgh U2OS Androgen Receptor-Transcriptional Intermediary Factor 2 (AR-TIF2) Agonism High Content Imaging Assay for Ratio of Nucleoli Translocation and Cytoplasm (AID 2284000; active means hit-call score of the fitted dose curve at least 0.9, where 1 is the maximum;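 further: hits raise the red nucleolar to cytoplasm ratio above vehicle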). An outline of the steps:
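Human osteosarcoma U2OS line, AR-RFP plus TIF2-GFP; compounds 0.195–50 uM final, 0.5% DMSO. Readout: nucleolar/cytoplasmic RFP ratio by HCI, positive direction vs DMSO baseline.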

Experiment [4] in a line: CCTE_Shafer_MEA_acute_spike_number: CCTE's Neural Acute Assay for Total Number of Spikes, Shafer Lab (AID 2284008).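 On AC50: curve fitted for decrease in spike count so AC50 reflects inhibitors.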 A digest of the protocol:
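Cortical neurons from rat, matured to DIV 13 or 15 on microelectrode arrays, are recorded at 37 C before and during 40-min exposure to 0.03-40 uM compound. Wells need >/= 10 active electrodes.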

Experiment [5] in a line: CCTE_Shafer_MEA_acute_firing_rate_mean: CCTE's Neural Acute Assay for Mean Firing Rate, Shafer Lab (AID 2284009).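 Further: analyzed for loss of signal so actives lower firing rate relative to DMSO.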 A digest of the protocol: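 Rat cortical neuron cultures matured to DIV 13 or 15, equilibrated 20 min at 37 C, then recorded 40 min for baseline. Compound (0.03-40 uM) added and a further 40 min recorded; percent change in mean firing rate calculated per well.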

Experiment [6] in a line: CCTE_Harrill_HTTr_Viability_MCF7: CCTE's 6-hour Cell Viability Assessment for the High-Throughput Transcriptomics (HTTr) Platform, in MCF-7 cells cultured in DMEM + 10% fetal bovine serum, Harrill Lab (AID 2284010). A digest of the protocol: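 Propidium iodide exclusion, imaged by high-content analysis, gauged viability after a six-hour exposure across eight concentrations. Cells were MCF-7 grown in DMEM with 10% fetal bovine serum; fits run in both directions against DMSO.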

Experiment [7] in a line: CCTE_Harrill_HTTr_Apoptosis_MCF7: CCTE's 6-hour Apoptosis Assessment for the High-Throughput Transcriptomics (HTTr) Platform, in MCF-7 cells cultured in DMEM + 10% fetal bovine serum, Harrill Lab (AID 2284011). A digest of the protocol:
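Cells are dosed with test chemicals at eight concentrations and imaged 6 hours later for caspase-3/7 activity using a green fluorogenic detection reagent. Activity is fitted in both directions against DMSO controls.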

Experiment [8] is described as follows: CCTE_Harrill_HTTr_CellCount_MCF7: CCTE's Cell Proliferation Assessment for the High-Throughput Transcriptomics (HTTr) Platform, Harrill Lab (AID 2284012; active means hit-call score of the fitted dose curve at least 0.9, where 1 is the maximum;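 further: cells exposed to compound for six hours; intended direction is loss of nuclei count meaning fewer cells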). A digest of the protocol:
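Cell count from high-content imaging of Hoechst-labeled nuclei serves as viability/growth readout. Chemicals were applied to MCF-7 cells in eight concentrations for six hours, with fitting in both directions relative to DMSO.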

Experiment [9] is described as follows: CCTE_Shafer_MEA_acute_burst_number: CCTE's Neural Acute Assay for Single-Electrode Bursts, Shafer Lab (AID 2284013). An outline of the steps: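 Percent change in single-electrode burst number per well, from 40-min recordings taken before and after adding compound (0.03-40 uM) to primary rat cortical neurons on MEA plates at DIV 13 or 15, 37 C.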
A short description of experiment [10]: CCTE_Shafer_MEA_acute_burst_duration_mean: CCTE's Neural Acute Assay for Mean Burst Duration, Shafer Lab (AID 2284014).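 Further: hits are decreases in mean burst duration relative to DMSO controls.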 An outline of the steps: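 Rat cortical cultures, DIV 13/15; 40 min baseline, then 40 min with compound (0.03-40 uM), 37 C. Spikes: 300-5000 Hz band-pass, 8x rms threshold. Read-out: % change in mean single-electrode burst duration, DMSO-referenced, loss direction.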

Experiment [11] is described as follows: CCTE_Shafer_MEA_acute_per_burst_spike_number_mean: CCTE's Neural Acute Assay for Average Number of Spikes Per Burst, Shafer Lab (AID 2284015).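 Further: hits are decreases in mean spikes per burst versus baseline.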 An outline of the steps: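 We recorded spontaneous network firing of rat cortical neurons for 40 min before and 40 min during exposure to compound at 0.03-40 uM, at 37 C. Spikes were detected adaptively at 8x rms noise, and the change in average spikes per burst was fitted against DMSO.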

Experiment [12] in a line: CCTE_Shafer_MEA_acute_interburst_interval_mean: CCTE's Neural Acute Assay for Mean Interburst Interval, Shafer Lab (AID 2284016).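 Further: percent change of mean interburst interval versus each well's own pre-dose baseline; curves fitted for decrease in interburst interval relative to DMSO.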 An outline of the steps: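 MEA recording of spontaneous network bursting in primary rat cortical cultures; mean interburst interval was compared before and after a 40-min compound exposure (0.03-40 uM) and expressed as percent change, relative to DMSO.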

A short description of experiment [13]: CCTE_Shafer_MEA_acute_burst_percentage_mean: CCTE's Neural Acute Assay for Percentage of Spikes in a Burst, Shafer Lab (AID 2284017). An outline of the steps: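 Compounds were tested at 0.03-40 uM on primary rat cortical neuron networks grown over microelectrodes, with at least three wells per compound. Spontaneous firing was recorded for 40 min before and 40 min after dosing, and the change in burst percentage was computed per well.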

Experiment [14] in a line: CCTE_Shafer_MEA_acute_burst_percentage_std: CCTE's Neural Acute Assay for Standard Deviation of Burst Percentage, Shafer Lab (AID 2284018).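 Further: fitted in the negative direction so actives lower burst percentage SD.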 An outline of the steps: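 Rat primary cortical neurons on 48-well MEAs, DIV 13 or 15, 37 C. 40-min baseline then 40-min recording with compound (0.03-40 uM); well-level SD of per-electrode burst spike percentage, expressed as percent change from baseline.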

A short description of experiment [15]: CCTE_Shafer_MEA_acute_per_network_burst_spike_number_mean: CCTE's Neural Acute Assay for Average Number of Spikes in a Network Burst, Shafer Lab (AID 2284019). An outline of the steps: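 Rat cortical cultures, DIV 13/15; spike threshold 8x rms noise, 300-5000 Hz band-pass, 12.5 kHz sampling; wells need >/= 10 active electrodes. Compound 0.03-40 uM, 40 min, 37 C; % change vs own baseline, DMSO negative control.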

Experiment [16] in a line: CCTE_Shafer_MEA_acute_per_network_burst_spike_number_std: CCTE's Neural Acute Assay for Standard Deviation of Number of Spikes in a Network Burst, Shafer Lab (AID 2284020).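 Further: fitted for decrease in spike-number SD versus DMSO so actives lower it.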 A digest of the protocol:
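Rat cortical cultures, DIV 13/15, 37 C; 20-min stabilisation, 40-min baseline, compound 0.03-40 uM, 40-min re-record. Spikes detected at 8x rms noise (300-5000 Hz band-pass). Readout: % change from baseline in per-burst spike-number SD.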

Nucleoli Translocation, AR (gene 367), sequence (P10275 whole entry, looked up): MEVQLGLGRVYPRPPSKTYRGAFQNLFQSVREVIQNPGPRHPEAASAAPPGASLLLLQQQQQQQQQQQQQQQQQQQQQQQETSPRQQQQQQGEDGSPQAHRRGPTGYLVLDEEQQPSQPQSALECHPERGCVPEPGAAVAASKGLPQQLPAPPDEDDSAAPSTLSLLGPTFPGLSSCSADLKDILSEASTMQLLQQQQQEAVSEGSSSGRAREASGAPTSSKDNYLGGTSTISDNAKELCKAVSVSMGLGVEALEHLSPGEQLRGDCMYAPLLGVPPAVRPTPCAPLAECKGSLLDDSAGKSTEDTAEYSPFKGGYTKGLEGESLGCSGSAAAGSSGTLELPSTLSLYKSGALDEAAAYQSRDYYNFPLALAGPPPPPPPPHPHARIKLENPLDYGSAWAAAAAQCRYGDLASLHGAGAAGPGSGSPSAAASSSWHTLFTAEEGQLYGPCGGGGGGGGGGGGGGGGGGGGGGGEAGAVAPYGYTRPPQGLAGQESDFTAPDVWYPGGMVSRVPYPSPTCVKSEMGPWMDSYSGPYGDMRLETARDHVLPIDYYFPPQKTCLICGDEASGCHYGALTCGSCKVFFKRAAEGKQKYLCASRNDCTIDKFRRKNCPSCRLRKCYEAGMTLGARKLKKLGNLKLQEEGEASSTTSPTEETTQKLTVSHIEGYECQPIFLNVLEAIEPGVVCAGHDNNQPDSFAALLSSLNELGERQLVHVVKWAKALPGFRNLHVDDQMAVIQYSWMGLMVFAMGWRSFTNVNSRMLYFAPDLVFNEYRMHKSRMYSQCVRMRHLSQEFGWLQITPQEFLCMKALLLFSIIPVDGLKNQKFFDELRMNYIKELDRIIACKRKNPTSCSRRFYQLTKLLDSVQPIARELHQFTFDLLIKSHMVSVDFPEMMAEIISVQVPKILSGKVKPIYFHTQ
Ratio of Nucleoli Translocation and Cytoplasm, AR (gene 367), sequence (P10275 whole entry, looked up): as above

In the case of `CCO[Si](CC)(OCC)OCC`, the call in experiment [1], in experiment [2] and in [3] was inactive.
For the molecule `CCCCCCOc1ccc(O)cc1`, the results for the half-maximal activity concentration (AC50) in experiment [1], in experiment [2] and in [3] were 27.7 µM (active), 90 µM (active) and 23.9 µM (active), respectively.
Turning to `c1ccc(OCCOc2ccccc2)cc1`, the molecule was called inactive in [4], in [5], in [6], in [7], in experiment [8] and in experiment [9]. Moreover, the molecule was classed as inactive in experiment [10], in experiment [11], in [12], in experiment [13], in experiment [14] and in experiment [15]. For the same molecule, the result in experiment [16] was inactive.
Consider `c1ccc2c(c1)-c1ccc3ccc4cccc5cc-2c1c3c45`, for which the outcome in experiment [1], in experiment [2], in experiment [3], in experiment [6] and in experiment [7] was inactive.
As for `CCCO[Si](OCCC)(OCCC)OCCC`, the molecule was classed as inactive in [4], in experiment [5], in [9], in experiment [10], in [11] and in [13]. Also, the outcome in [14], in experiment [15] and in [16] was inactive. The AC50 in [12] was 15 µM (active).
In the case of `COC(=O)c1cccc(C(=O)OC)c1`, the molecule was classed as inactive in [1] and in [2].
Turning to `CC1COC(=O)O1` (centres undefined), the molecule was classed as inactive in [1] and in experiment [3].
For the molecule `CCCCOCCOCCO`, the molecule was called inactive in [4], in experiment [5], in [6], in experiment [7], in [8] and in experiment [9]. In addition, the molecule was called inactive in [10], in experiment [11], in experiment [12], in experiment [13], in experiment [14] and in [15]. Also, the outcome in [16] was inactive.
In the case of `FC(F)(F)c1ccc(Cl)c(Cl)c1`, the result in experiment [2], in [3], in experiment [6], in experiment [7] and in experiment [8] was inactive.
As for `CNC(=C[N+](=O)[O-])NCCSCc1ccc(CN(C)C)o1`, in [6], the result was inactive.
On to `CC(C)CCCC(C)(C)O`, for which the call in [4], in [5], in experiment [9], in experiment [10], in experiment [11] and in experiment [12] was inactive. Besides, the result in [13], in experiment [14], in experiment [15] and in [16] was inactive.
As for `CCn1cc(C(=O)O)c(=O)c2ccc(C)nc21`, the concentration at half-maximal activity (AC50) in [4], in experiment [5] and in experiment [9] was 0.003 µM (active) each time. The result in experiment [6], in experiment [7], in [8], in [10], in experiment [11] and in experiment [12] was inactive. The call in experiment [13], in experiment [14], in [15] and in [16] was inactive.
As to `CCC(C)(C)C1CCC(=O)CC1`, the outcome in experiment [1], in experiment [2] and in [3] was inactive.
`CN(C)CCC=C1c2ccccc2CCc2ccccc21`: the result in experiment [6] and in [7] was inactive.
With `CC(CCO)CC(C)(C)C` (centres undefined), the call in experiment [1], in experiment [2] and in experiment [3] was inactive.
Consider `CCOc1ccc(NC(C)=O)cc1`, for which the molecule was called inactive in experiment [1], in experiment [2], in [3], in [6], in [7] and in experiment [8].
